Where a chain is given by its changes, count along the chain named.

Common to all, as to assay: HT-SELEX; high values mean tight binding
Common to all, as to conditions: protein: recombinant; vector His6-GST; dsDNA, one strand shown

For assay [1], the target named is T1, SALL4 ZFC4 WT (HT-SELEX) (Mus musculus, UniProt Q8BX22 870-940).
T1 sequence: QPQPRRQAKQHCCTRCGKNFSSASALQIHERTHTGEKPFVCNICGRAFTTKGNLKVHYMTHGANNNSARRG
A digest of the protocol:
(§1)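 DNA from a random library (1.5 µg in the first cycle, 200 ng afterwards) was incubated with purified recombinant mouse SALL4 zinc finger cluster 4, residues 870–940 (1 µg), for 10 min at room temperature in 100 µl buffer: 10 mM Tris–HCl pH 7.5, 50 mM NaCl, poly(dI-dC), DTT. Bound complexes were pulled down on Ni2+ beads, washed and PCR-amplified, and the selection was repeated for up to 6 cycles in triplicate. MiSeq reads were scanned for 6-mers, and binding signal is each canonical k-mer's read fraction as fold change over the initial random library.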

Assay [2] concerns the target T2, SALL4 ZFC4 R900W (HT-SELEX) (Mus musculus, UniProt Q8BX22 870-940, R900W).
T2 sequence: T1 sequence with R31W
A digest of the protocol:
as §1

Assay [3] addresses T3, SALL4 ZFC4 G921D (HT-SELEX) (Mus musculus, UniProt Q8BX22 870-940, G921D).
T3 sequence: T1 sequence with G52D
An outline of the steps: as §1

Regarding ACTTGG, the values for the binding signal in assay [1], in assay [2] and in assay [3] were 0.787 ± 0.0269 fold-change vs cycle 0, 0.907 ± 0.0234 fold-change vs cycle 0 and 0.936 ± 0.0313 fold-change vs cycle 0, respectively.

As for CATAGA, the binding signal worked out at 1.37 ± 0.0454 fold-change vs cycle 0 in assay [1] and 1.34 ± 0.0648 fold-change vs cycle 0 in assay [3].

TAATTA: the binding signal amounted to 4.1 ± 0.33 fold-change vs cycle 0 in assay [1], 2.77 ± 0.208 fold-change vs cycle 0 in assay [2] and 2.33 ± 0.317 fold-change vs cycle 0 in assay [3].

For AATCAA, the binding signal in assay [1] was determined as 2.03 ± 0.0966 fold-change vs cycle 0; in assay [2] it was 2 ± 0.106 fold-change vs cycle 0; in assay [3], 1.81 ± 0.125 fold-change vs cycle 0.

As to GATCTA, the binding signal in assay [1] came out at 1.25 ± 0.0377 fold-change vs cycle 0; in assay [2], 1.36 ± 0.0544 fold-change vs cycle 0; in assay [3], 1.41 ± 0.0811 fold-change vs cycle 0.

For the sequence AACTCG, the binding signal in assay [1] came out at 0.7 ± 0.0308 fold-change vs cycle 0; in assay [2] it was 0.798 ± 0.00905 fold-change vs cycle 0; in assay [3], 0.871 ± 0.024 fold-change vs cycle 0.

With CTCAAA, the binding signal was 1.09 ± 0.0723 fold-change vs cycle 0 in assay [1] and 1.2 ± 0.0463 fold-change vs cycle 0 in assay [3].

For AGCGTA, the results for the binding signal in assay [1], in assay [2] and in assay [3] were 0.55 ± 0.0304 fold-change vs cycle 0, 0.623 ± 0.0245 fold-change vs cycle 0 and 0.723 ± 0.0232 fold-change vs cycle 0, respectively.

As for AGTCAC, the values for the binding signal in assay [1], in assay [2] and in assay [3] were 0.789 ± 0.043 fold-change vs cycle 0, 0.9321 ± 0.00858 fold-change vs cycle 0 and 0.975 ± 0.0241 fold-change vs cycle 0, respectively.

Take ATTGTG: the binding signal was 1.1 ± 0.0622 fold-change vs cycle 0 in assay [1] and 1.18 ± 0.0673 fold-change vs cycle 0 in assay [3].

For AGCCTC, the binding signal in assay [1] was determined as 0.316 ± 0.0162 fold-change vs cycle 0; in assay [2] it was 0.401 ± 0.0165 fold-change vs cycle 0; in assay [3], 0.536 ± 0.0409 fold-change vs cycle 0.

As to AACTAA, the values for the binding signal in assay [1], in assay [2] and in assay [3] were 2.02 ± 0.0351 fold-change vs cycle 0, 2.07 ± 0.133 fold-change vs cycle 0 and 1.82 ± 0.176 fold-change vs cycle 0, respectively.

Turning to GAGAGA, the binding signal worked out at 0.898 ± 0.0151 fold-change vs cycle 0 in assay [1] and 1.06 ± 0.0177 fold-change vs cycle 0 in assay [3].

Turning to CAGCGG, the binding signal in assay [2] came to 0.136 ± 0.019 fold-change vs cycle 0; in assay [3], 0.242 ± 0.0833 fold-change vs cycle 0.

Consider CACAGC, for which the results for the binding signal in assay [2] and in assay [3] were 0.324 ± 0.0122 fold-change vs cycle 0 and 0.442 ± 0.0707 fold-change vs cycle 0, respectively.

For ACGGGG, the binding signal in assay [2] worked out at 0.257 ± 0.00971 fold-change vs cycle 0; in assay [3] it was 0.37 ± 0.0678 fold-change vs cycle 0.

As to GCGTGA, the binding signal in assay [2] was determined as 0.325 ± 0.00871 fold-change vs cycle 0; in assay [3] it was 0.455 ± 0.056 fold-change vs cycle 0.

GGACCC: the binding signal in assay [2] was 0.246 ± 0.0211 fold-change vs cycle 0; in assay [3], 0.387 ± 0.0656 fold-change vs cycle 0.

In the case of CACGGC, the binding signal is 0.114 ± 0.0156 fold-change vs cycle 0 in assay [2] and 0.228 ± 0.0664 fold-change vs cycle 0 in assay [3].

On to CGCCCG, for which the binding signal in assay [2] is 0.0459 ± 0.011 fold-change vs cycle 0; in assay [3] it was 0.128 ± 0.0586 fold-change vs cycle 0.

For the sequence AGCCGG, the values for the binding signal in assay [2] and in assay [3] were 0.121 ± 0.00957 fold-change vs cycle 0 and 0.244 ± 0.0663 fold-change vs cycle 0, respectively.

With ACGCCG, the results for the binding signal in assay [2] and in assay [3] were 0.0708 ± 0.0067 fold-change vs cycle 0 and 0.183 ± 0.0752 fold-change vs cycle 0, respectively.

As for GGTGCA, the binding signal in assay [2] came to 0.359 ± 0.0169 fold-change vs cycle 0; in assay [3] it was 0.479 ± 0.0732 fold-change vs cycle 0.

For AGCCGA, the binding signal in assay [2] came out at 0.263 ± 0.0162 fold-change vs cycle 0; in assay [3], 0.384 ± 0.065 fold-change vs cycle 0.

For the sequence CCCGAC, the binding signal in assay [2] was 0.183 ± 0.0155 fold-change vs cycle 0; in assay [3], 0.308 ± 0.0677 fold-change vs cycle 0.

In the case of CGAGGC, the binding signal in assay [2] was 0.149 ± 0.0127 fold-change vs cycle 0; in assay [3], 0.271 ± 0.0651 fold-change vs cycle 0.

CGGCCA: the binding signal was 0.0795 ± 0.00952 fold-change vs cycle 0 in assay [2] and 0.19 ± 0.0619 fold-change vs cycle 0 in assay [3].

As for CCCGGA, the binding signal in assay [2] amounted to 0.231 ± 0.0171 fold-change vs cycle 0; in assay [3] it was 0.334 ± 0.0568 fold-change vs cycle 0.

Source of the values: PMC9838217, “Structure of SALL4 zinc finger domain reveals link between AT-rich DNA binding and Okihiro syndrome”.
